Assay results published in PubChem BioAssay AID1159580 (chemical genetic matrix, 2015).
Several values for one entry are separate records, joined by “and”; a condition that tells them apart may be missing. Equal values may be shown once. Screen size: about 5,500 compounds; about 2,000 (36%) were called active. Another 18% or so got no clear call; they are omitted. Cut-off read from the data, not from the text of the source: active = normalized growth mostly below about 0.91 (no sharp cut-off); inconclusive = no clear call, values can overlap the other calls; inactive = mostly above about 0.92. Some of the results follow.

Assay: chemical genetic growth profiling, strain panel (AID 1159580);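 note: tested at 20 µM; growth read once vehicle control cultures reached saturation at 30 °C; 1 = growth at the plate median or of vehicle wells; lower values mean less growth of the strain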
Conditions: S. cerevisiae deletion strains, growth OD

Measured: normalized growth

Nc1nc(=S)c2[nH]cnc2[nH]1
inactive: locus YAL013W, strain DEP1, stronger effect = lower value 1.01 | locus YAL021C, strain ccr4, stronger effect = lower value 0.946 | locus YAL026C, strain drs2, stronger effect = lower value 0.971 | locus YAL030W, strain snc1, stronger effect = lower value 0.975 | locus YBL061C, strain skt5, stronger effect = lower value 0.988 | locus YBR009C, strain hhf1, stronger effect = lower value 1.03 | locus YBR021W, strain FUR4, stronger effect = lower value 0.999 | locus YBR023C, strain chs3, stronger effect = lower value 0.969 | locus YBR171W, strain sec66, stronger effect = lower value 0.974 | locus YBR229C, strain ROT2, stronger effect = lower value 1 | locus YBR231C, strain swc5, stronger effect = lower value 1.03 | locus YBR279W, strain paf1, stronger effect = lower value 0.973 | locus YCL011C, strain gbp2, stronger effect = lower value 0.971 | locus YCL016C, strain dcc1, stronger effect = lower value 0.947 | locus YCL029C, strain bik1, stronger effect = lower value 1.01 | locus YCL061C, strain MRC1, stronger effect = lower value 0.993 | locus YCL069W, strain vba3, stronger effect = lower value 0.976 | locus YCR088W, strain abp1, stronger effect = lower value 0.98 | locus YDL005C, strain med2, stronger effect = lower value 0.965 | locus YDL035C, strain GPR1, stronger effect = lower value 1.02 | locus YDL040C, strain nat1, stronger effect = lower value 0.982 | locus YDL074C, strain BRE1, stronger effect = lower value 1.01 | locus YDL101C, strain DUN1, stronger effect = lower value 1.01 | locus YDL134C, strain PPH21, stronger effect = lower value 1.01 | locus YDL185W, strain tfp1, stronger effect = lower value 0.996 | locus YDL192W, strain arf1, stronger effect = lower value 1.01 | locus YDR001C, strain nth1, stronger effect = lower value 0.982 | locus YDR069C, strain doa4, stronger effect = lower value 0.982 | locus YDR101C, strain arx1, stronger effect = lower value 0.986 | locus YDR137W, strain rgp1, stronger effect = lower value 0.967 | locus YDR150W, strain NUM1, stronger effect = lower value 1.01 | locus YDR159W, strain sac3, stronger effect = lower value 0.957 | locus YDR162C, strain NBP2, stronger effect = lower value 1.02 | locus YDR195W, strain ref2 0.988 | locus YDR297W, strain sur2, stronger effect = lower value 1 | locus YDR318W, strain mcm21, stronger effect = lower value 1 | locus YDR334W, strain swr1, stronger effect = lower value 0.962 | locus YDR335W, strain msn5, stronger effect = lower value 0.98 | locus YDR388W, stronger effect = lower value 0.998 | locus YDR392W, strain spt3, stronger effect = lower value 0.859 | locus YDR502C, strain sam2, stronger effect = lower value 1 | locus YEL003W, strain gim4, stronger effect = lower value 0.988 | locus YEL037C, strain rad23, stronger effect = lower value 0.973 | locus YEL061C, strain CIN8 (second series), stronger effect = lower value 0.975 | locus YEL061C, strain CIN8, stronger effect = lower value 1.01 | locus YER015W, strain faa2, stronger effect = lower value 0.983 | locus YER016W, strain bim1, stronger effect = lower value 0.942 | locus YER110C, stronger effect = lower value 1 | locus YER111C, strain swi4, stronger effect = lower value 0.959 | locus YER155C, strain BEM2 (second series), stronger effect = lower value 1 | locus YER155C, strain BEM2, stronger effect = lower value 1.02 | locus YER167W, strain BCK2, stronger effect = lower value 1.01 | locus YFR010W, strain ubp6, stronger effect = lower value 1 | locus YGL078C, strain dbp3, stronger effect = lower value 0.997 | locus YGL086W, strain mad1, stronger effect = lower value 0.997 | locus YGL167C, strain pmr1, stronger effect = lower value 0.979 | locus YGL173C, strain kem1, stronger effect = lower value 0.98 | locus YGL227W, strain vid30, stronger effect = lower value 0.973 | locus YGL240W, strain doc1, stronger effect = lower value 1.01 | locus YGL248W, strain PDE1, stronger effect = lower value 1.01 | locus YGL253W, strain hxk2, stronger effect = lower value 0.961 | locus YGR078C, strain PAC10, stronger effect = lower value 0.988 | locus YGR135W, strain pre9, stronger effect = lower value 0.998 | locus YGR229C, strain SMI1, stronger effect = lower value 0.99 | locus YGR252W, strain gcn5, stronger effect = lower value 0.981 | locus YHR013C, strain ard1, stronger effect = lower value 0.93 | locus YHR027C, strain rpn1, stronger effect = lower value 0.99 | locus YHR030C, strain SLT2, stronger effect = lower value 1.02 and 0.978 | locus YHR079C, strain IRE1 (second series), stronger effect = lower value 1 | locus YHR079C, strain IRE1, stronger effect = lower value 0.998 | locus YHR094C, strain hxt1, stronger effect = lower value 0.998 | locus YHR129C, strain ARP1, stronger effect = lower value 1.01 | locus YHR142W, strain chs7, stronger effect = lower value 0.945 | locus YHR200W, strain rpn10, stronger effect = lower value 0.998 | locus YIL066C, strain RNR3, stronger effect = lower value 1.01 | locus YIL073C, strain SPO22, stronger effect = lower value 1.04 | locus YIL125W, strain kgd1, stronger effect = lower value 0.995 | locus YIR030C, strain dcg1, stronger effect = lower value 1 | locus YJL092W, strain hpr5, stronger effect = lower value 0.991 | locus YJL095W, strain BCK1 (second series), stronger effect = lower value 0.964 | locus YJL095W, strain BCK1, stronger effect = lower value 1.02 and 0.979 | locus YJL115W, strain asf1, stronger effect = lower value 0.972 | locus YJL129C, strain trk1, stronger effect = lower value 0.936 | locus YJL134W, strain LCB3, stronger effect = lower value 1 | locus YJL154C, strain vps35, stronger effect = lower value 0.971 | locus YJL164C, strain tpk1, stronger effect = lower value 0.998 | locus YJL166W, strain qcr8, stronger effect = lower value 1.01 | locus YJL168C, strain set2, stronger effect = lower value 0.995 | locus YJL187C, strain SWE1 (second series), stronger effect = lower value 1.01 | locus YJL187C, strain SWE1, stronger effect = lower value 0.981 | locus YJR043C, strain POL32, stronger effect = lower value 1.01 | locus YJR066W, strain TOR1, stronger effect = lower value 0.949
